These results are taken from the supplement of paper PMC10849652.

Compound in this test: c1cn2cc(-c3ccc4cn[nH]c4c3)nc(Nc3ccc(N4CCOCC4)cc3)c2n1 [entospletinib]
The test can be described thus: log2 fold change, soluble protein after heating vs DMSO (PISA); higher = thermal stabilisation; K562 cells, 10 uM, 30 min; active = over 0.2 and 3.5 SD of the protein, either way, in both replicates (recomputed). In a few lines:
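Soluble protein was quantified by TMTpro 16plex LC-MS/MS after channel sums were equalised. It was obtained as the supernatant after 21,000xg for 90 min from pooled aliquots of K562 cells (2×10^6 cells/mL, 10 μM compound, 30 min) heated for 3 min across 48°C-58°C and extracted in PBS with 0.5% NP-40 at 4°C. Thermal stability values are relative to control samples and come from duplicates. They are given as log2 fold changes.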

About 7,900 targets were measured; listed, in parts, are those with a hit and a random draw of the rest. About 0.6% of all pairs of compound and target were hits. Unmarked numbers belong to inactive results.

Chain of UniProt P57081 (P57081 whole entry, looked up): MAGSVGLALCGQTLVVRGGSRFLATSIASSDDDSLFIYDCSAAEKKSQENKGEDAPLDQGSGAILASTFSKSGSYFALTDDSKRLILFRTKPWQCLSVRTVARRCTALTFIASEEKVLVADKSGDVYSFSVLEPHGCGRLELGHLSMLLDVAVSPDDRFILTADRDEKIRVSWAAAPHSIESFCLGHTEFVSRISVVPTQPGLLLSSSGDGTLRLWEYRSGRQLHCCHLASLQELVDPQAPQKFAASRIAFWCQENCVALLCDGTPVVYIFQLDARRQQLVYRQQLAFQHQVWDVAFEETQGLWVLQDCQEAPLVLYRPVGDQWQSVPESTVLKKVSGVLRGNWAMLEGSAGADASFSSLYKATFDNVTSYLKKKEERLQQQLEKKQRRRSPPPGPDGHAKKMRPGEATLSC
Chain of UniProt O43592 (O43592 whole entry, looked up): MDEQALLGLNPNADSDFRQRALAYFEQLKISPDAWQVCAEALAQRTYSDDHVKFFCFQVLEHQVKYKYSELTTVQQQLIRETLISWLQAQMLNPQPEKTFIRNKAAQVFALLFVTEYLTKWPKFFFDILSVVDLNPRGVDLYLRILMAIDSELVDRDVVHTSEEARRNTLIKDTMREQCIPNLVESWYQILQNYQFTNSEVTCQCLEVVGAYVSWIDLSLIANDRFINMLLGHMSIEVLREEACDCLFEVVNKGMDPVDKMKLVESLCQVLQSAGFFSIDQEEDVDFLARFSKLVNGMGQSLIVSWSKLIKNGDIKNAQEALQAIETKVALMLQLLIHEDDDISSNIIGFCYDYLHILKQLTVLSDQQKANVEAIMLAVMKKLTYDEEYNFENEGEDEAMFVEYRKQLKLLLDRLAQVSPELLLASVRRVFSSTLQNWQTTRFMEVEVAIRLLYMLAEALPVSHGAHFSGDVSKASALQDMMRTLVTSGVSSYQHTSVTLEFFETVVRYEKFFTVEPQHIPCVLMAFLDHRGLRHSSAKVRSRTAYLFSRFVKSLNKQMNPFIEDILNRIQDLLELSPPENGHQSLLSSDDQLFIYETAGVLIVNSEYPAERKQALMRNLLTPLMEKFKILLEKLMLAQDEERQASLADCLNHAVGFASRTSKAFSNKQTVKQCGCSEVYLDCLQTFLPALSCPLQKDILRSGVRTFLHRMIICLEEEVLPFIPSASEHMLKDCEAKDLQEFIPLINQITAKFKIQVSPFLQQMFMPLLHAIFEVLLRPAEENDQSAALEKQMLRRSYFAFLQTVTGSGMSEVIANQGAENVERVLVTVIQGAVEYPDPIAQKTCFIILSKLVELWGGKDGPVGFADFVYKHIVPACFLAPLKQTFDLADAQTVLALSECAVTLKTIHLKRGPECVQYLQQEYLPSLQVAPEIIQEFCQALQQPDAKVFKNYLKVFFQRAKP
Chain of UniProt Q99757 (Q99757 whole entry, looked up): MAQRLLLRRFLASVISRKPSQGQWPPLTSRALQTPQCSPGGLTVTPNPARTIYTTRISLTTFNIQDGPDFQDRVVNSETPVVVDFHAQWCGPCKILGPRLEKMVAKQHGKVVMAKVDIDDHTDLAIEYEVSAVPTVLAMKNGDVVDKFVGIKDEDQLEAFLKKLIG
Chain of UniProt Q9NQ34 (Q9NQ34 whole entry, looked up): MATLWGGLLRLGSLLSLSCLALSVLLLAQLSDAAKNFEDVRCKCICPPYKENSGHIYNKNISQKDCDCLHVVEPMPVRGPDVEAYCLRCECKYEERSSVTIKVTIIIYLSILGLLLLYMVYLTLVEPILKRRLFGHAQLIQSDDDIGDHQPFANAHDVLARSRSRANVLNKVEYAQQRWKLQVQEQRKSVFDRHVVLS
Chain of UniProt Q9HAD4 (Q9HAD4 whole entry, looked up): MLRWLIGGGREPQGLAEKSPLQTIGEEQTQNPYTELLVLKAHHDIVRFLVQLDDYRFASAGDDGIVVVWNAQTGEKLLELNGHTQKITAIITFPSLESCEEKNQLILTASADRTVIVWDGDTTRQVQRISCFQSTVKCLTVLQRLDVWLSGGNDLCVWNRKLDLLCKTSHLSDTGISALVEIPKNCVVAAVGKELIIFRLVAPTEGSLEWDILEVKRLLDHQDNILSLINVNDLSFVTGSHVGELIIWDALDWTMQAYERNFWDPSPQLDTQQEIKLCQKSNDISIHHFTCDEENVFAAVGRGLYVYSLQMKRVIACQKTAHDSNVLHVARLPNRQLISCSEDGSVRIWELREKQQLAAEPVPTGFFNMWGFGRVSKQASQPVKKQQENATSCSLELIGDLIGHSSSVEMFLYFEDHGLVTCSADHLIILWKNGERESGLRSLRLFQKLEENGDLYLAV
Chain of UniProt Q9Y6I4 (Q9Y6I4 whole entry, looked up): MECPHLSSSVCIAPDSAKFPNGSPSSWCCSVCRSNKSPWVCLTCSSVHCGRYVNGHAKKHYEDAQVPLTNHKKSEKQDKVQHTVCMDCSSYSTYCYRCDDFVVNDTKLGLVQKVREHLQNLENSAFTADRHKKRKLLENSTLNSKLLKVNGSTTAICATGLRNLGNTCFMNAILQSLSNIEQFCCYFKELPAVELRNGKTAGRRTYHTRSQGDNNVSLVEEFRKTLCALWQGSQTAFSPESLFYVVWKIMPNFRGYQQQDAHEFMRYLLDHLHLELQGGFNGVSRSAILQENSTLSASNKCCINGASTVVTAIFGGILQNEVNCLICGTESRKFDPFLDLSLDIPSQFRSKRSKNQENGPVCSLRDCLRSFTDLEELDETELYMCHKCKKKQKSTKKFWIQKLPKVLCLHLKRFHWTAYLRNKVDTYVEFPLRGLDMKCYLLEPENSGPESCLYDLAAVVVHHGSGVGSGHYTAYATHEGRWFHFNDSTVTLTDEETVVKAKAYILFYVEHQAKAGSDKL
Chain of UniProt Q53S58 (Q53S58 whole entry, looked up): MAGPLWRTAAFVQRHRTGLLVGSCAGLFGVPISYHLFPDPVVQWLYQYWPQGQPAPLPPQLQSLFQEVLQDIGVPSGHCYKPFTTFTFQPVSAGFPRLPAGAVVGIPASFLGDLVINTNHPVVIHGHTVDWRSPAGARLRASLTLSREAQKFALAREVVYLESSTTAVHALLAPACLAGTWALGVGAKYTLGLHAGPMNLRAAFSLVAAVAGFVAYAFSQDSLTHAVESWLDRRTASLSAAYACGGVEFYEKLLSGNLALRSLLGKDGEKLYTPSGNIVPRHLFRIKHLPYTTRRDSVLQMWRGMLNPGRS
Chain of UniProt Q9Y4E8 (Q9Y4E8 whole entry, looked up): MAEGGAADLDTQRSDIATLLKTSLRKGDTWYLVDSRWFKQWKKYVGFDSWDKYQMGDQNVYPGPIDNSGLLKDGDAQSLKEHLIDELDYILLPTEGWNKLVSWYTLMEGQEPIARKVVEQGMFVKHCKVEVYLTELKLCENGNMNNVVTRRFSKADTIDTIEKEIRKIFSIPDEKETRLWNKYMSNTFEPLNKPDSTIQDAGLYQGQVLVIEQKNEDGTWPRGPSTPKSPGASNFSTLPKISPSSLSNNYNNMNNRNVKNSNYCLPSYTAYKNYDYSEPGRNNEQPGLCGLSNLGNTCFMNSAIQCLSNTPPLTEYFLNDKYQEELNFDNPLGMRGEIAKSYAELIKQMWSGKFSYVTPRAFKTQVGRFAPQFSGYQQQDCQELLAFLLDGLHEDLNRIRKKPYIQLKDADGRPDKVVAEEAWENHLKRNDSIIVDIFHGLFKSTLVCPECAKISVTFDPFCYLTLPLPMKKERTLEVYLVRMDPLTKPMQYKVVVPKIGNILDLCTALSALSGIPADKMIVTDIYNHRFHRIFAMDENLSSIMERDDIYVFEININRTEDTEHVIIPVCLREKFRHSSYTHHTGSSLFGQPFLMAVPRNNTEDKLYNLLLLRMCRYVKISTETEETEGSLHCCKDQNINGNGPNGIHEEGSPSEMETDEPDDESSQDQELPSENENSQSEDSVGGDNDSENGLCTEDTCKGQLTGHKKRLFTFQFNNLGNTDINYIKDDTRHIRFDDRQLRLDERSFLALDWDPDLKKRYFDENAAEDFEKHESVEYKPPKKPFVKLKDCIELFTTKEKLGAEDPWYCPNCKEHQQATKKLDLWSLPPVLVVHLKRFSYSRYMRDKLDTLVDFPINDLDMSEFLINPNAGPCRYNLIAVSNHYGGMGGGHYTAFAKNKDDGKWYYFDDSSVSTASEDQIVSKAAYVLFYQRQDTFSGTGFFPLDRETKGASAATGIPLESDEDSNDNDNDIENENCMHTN
Chain of UniProt Q92973 (Q92973 whole entry, looked up): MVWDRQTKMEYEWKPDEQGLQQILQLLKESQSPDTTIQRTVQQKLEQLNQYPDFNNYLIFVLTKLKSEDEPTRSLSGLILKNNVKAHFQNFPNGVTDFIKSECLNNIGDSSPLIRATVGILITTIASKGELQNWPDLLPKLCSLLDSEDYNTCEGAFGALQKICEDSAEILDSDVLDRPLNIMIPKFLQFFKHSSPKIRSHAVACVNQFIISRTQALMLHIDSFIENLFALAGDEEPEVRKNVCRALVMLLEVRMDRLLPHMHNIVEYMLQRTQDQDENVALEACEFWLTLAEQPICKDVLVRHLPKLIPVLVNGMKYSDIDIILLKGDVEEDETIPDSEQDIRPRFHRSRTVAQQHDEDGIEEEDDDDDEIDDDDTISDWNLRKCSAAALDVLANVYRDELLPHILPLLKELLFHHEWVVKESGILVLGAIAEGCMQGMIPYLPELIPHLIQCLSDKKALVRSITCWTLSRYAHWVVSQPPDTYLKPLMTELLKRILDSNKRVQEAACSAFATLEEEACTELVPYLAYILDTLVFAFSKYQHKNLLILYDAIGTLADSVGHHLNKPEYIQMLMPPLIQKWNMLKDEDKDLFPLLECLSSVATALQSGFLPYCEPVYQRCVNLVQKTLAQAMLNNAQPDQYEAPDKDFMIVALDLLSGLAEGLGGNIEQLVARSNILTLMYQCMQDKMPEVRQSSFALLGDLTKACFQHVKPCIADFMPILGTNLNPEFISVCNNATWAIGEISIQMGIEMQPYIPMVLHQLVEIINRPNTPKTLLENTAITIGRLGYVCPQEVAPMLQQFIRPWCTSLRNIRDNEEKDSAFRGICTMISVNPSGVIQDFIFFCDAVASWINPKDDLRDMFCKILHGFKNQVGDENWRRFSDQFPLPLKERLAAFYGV
Chain of UniProt P61960 (P61960 whole entry, looked up): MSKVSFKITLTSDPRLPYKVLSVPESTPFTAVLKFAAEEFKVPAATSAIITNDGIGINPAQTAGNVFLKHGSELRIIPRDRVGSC

For the target WASHC2A (UniProt Q641Q2), the log2 fold change is 0.03.
Turning to UFM1 (UniProt P61960), the log2 fold change is -0.079.
The figure for XPOT (UniProt O43592) is 0.032; for TMEM173 (UniProt Q86WV6) it is -0.022; for VPS13B (UniProt Q7Z7G8) it is 0.053.
TOE1 (UniProt Q96GM8): the log2 fold change is 0.058.
Regarding UBE2S (UniProt Q16763), the log2 fold change is -0.029.
Take USP3 (UniProt Q9Y6I4): the log2 fold change is -0.003.
For the target TRAPPC3 (UniProt O43617), the log2 fold change is -0.013.
Regarding TRIM28 (UniProt Q13263), the log2 fold change was -0.025.
In the case of TMEM177 (UniProt Q53S58) it was 0.02.
Consider TNPO1 (UniProt Q92973), for which the log2 fold change was -0.001.
TXN2 (UniProt Q99757): the log2 fold change was 0.
Take TMEM192 (UniProt Q8IY95): the log2 fold change is 0.071.
As for TUBA4A (UniProt P68366), the log2 fold change is -0.031.
The figure for WDR11 (UniProt Q9BZH6) is -0.403; for TMEM161B (UniProt Q8NDZ6) it is 0.016; for VPS52 (UniProt Q8N1B4) it is 0.062.
The figure for WDR41 (UniProt Q9HAD4) is -0.019; for WDR4 (UniProt P57081) it is -0.027.
For USP15 (UniProt Q9Y4E8), the log2 fold change was 0.018.
The figure for TMEM9B (UniProt Q9NQ34) is -0.049.
USP48 isoform 8 (UniProt Q86UV5): the log2 fold change is 0.067.
